Results published in PubChem BioAssay AID720519 (National Center for Advancing Translational Sciences (NCATS), 2013).
Records with an inconclusive call do not appear. Values without a mark were called inactive. The call rests on the fitted dose curve; in most records, active means well fitted activation curve with a large enough effect; inconclusive means small, poorly fitted or top-dose-only effect; inactive means flat fitted curve, though single readings scatter.

experiment: qHTS for Inhibitors of Cell Surface uPA Generation: Confirmatory Assay for Cherry-picked Compounds; settings: cell surface uPA activity generation, qHTS confirmation; series mostly up to 115 µM; inhibition: at the top concentration; further: 0% is about no effect
Procedure, shortened: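 RAW 264.7 cells at 4000/well, incubated overnight, then treated with compounds. After 24 h at 37 C, viability was read by ATPlite luminescence. An increase in signal indicates blocked uPA-dependent LF entry.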

| SMILES | inhibition |
| --- | --- |
| Cc1ccc(OCc2cc(C(=O)N(C)Cc3cc(C4CC4)n[nH]3)no2)cc1C | -3.14% |
| O=C(N/C(=C\c1cccc([N+](=O)[O-])c1)C(=O)N1CCOCC1)c1ccc([N+](=O)[O-])cc1 | -0.71% |
| CCCCNC(=O)C1CCN(S(=O)(=O)c2c(C)noc2/C=C\c2ccc(OC)cc2)CC1 | -1.64% |
| COCCNC(=O)COCc1cc(-c2ccc3c(c2)OCO3)on1 | -2.16% |
| O=C(c1cc(COc2c(F)cccc2F)on1)N1CCc2ccccc2C1 | -2.89% |
| COc1cc(NC(=O)CSc2nnc3ccc(-c4ccncc4)nn23)cc(OC)c1 | 1.04% |
| COc1cccc(NC(=O)c2nnn(CC(=O)Nc3cc(C)cc(C)c3)c2N)c1 | 1.65% |
| CCCCN(CC)CCNC(=O)c1cc2cc3ccc(Cl)cc3nc2o1 | -3.31% |
| Cc1ccc(-n2nc3c(c2NC(=O)c2ccc4c(c2)OCO4)CS(=O)C3)c(C)c1 (stereo not drawn) | 1.56% |
| CC1(C)CC2(CC(c3ccccc3)Oc3cc(O)ccc32)NC(=S)N1 (stereo not drawn) | -1.51% |
| Cc1cc(C)n2c(SCC#N)nnc2n1 | -0.212% |
| CC(C)NCC1CCc2cc(CO)c([N+](=O)[O-])cc2N1 (stereo not drawn) | 4.66% |
| Cc1ccc(NC(=O)CSc2nncn2N)cc1C | 2.68% |
| C=C(C(=O)O)C1CCC2(C)CCCC(C)(O)C2C1 (stereo not drawn) | -1.14% |
| CCC(=O)Nc1nc(-c2cc([N+](=O)[O-])cs2)cs1 | -0.373% |
| CN(CC(=O)NCCCn1ccnc1)S(=O)(=O)c1ccc(Cl)cc1 | -0.102% |
| CC1=NN(C(N)=S)C(=O)C1N=Nc1ccccc1C(=O)O (stereo not drawn) | -1.34% |
| CN(/N=C/c1cc(Cl)cc(Cl)c1O)C(=S)NC(C)(C)C | -3.36% |
| Cc1ccc(NC(=O)CC2OC(=O)c3ccccc32)cc1S(=O)(=O)N1CCOCC1 (stereo not drawn) | -0.704% |

| SMILES | inhibition |
| --- | --- |
| COc1ccc(C(C(=O)NC2CCCC2)N(C(=O)c2ccoc2C)c2ccc(C)c(C)c2)cc1 (stereo not drawn) | -3.02% |
| N#C/C(N=Nc1ccccc1O)=N\Nc1ccccc1O | 7.46% |
| COC(=O)[C@@]1(Cc2ccc(F)cc2)[C@H]2c3cc(C(=O)N(C)C)n(Cc4c(CO)[nH]cc(C)c4=O)c3C[C@H]2CN1C(=O)c1ccccc1 | -0.239% |
| CSc1nc(-c2ccccc2)nc(C(Cl)Cl)n1 | -3.76% |
| CN(CC(=O)NCc1ccco1)CC(=O)Nc1c(Cl)cccc1Cl | 0.0178% |
| COc1cccc(C(=O)Cn2c(NCCCO)nc3ccccc32)c1 | -1.59% |
| COc1cc(C2/C(=C(\O)c3ccc4c(c3)CC(C)O4)C(=O)C(=O)N2CC2CCCO2)cc(OC)c1OC (stereo not drawn) | -1.4% |
| CC1(C)S[C@@H]2[C@H](NC(=O)C(C(=O)O)c3ccccc3)C(=O)N2[C@H]1C(=O)O (stereo partly drawn) | -0.669% |
| C/C(=N\NC(=O)c1ccccc1)c1c(C)[nH]n(-c2ccccc2)c1=O | -3.44% |
| COc1cc(/C=N/NC(=O)c2cc(-c3ccco3)nc3ccccc23)cc(OC)c1O | -2.85% |
| COCCNC(=S)N(CCc1c(C)[nH]c2ccccc12)Cc1ccco1 | -2.32% |
| O=C(C1=C[C@H](c2ccccc2)C[C@H](OCCCCO)O1)N1CCN(Cc2ccc3c(c2)OCO3)CC1 | -3.49% |
| Cc1ccc(S(=O)(=O)N(C)c2ccc(OC(=O)c3ccc(=O)[nH]c3)cc2)cc1 | -1.78% |
| Cc1ccc(NC(=O)c2ccc(=O)[nH]n2)cc1S(=O)(=O)Nc1ccccc1Cl | 1.5% |
| Cn1c(SCC(=O)NCCc2ccccc2)ncc(C(=O)Nc2ccc(F)cc2)c1=O | -0.414% |
| CCCCCOC(=O)Nc1nnc(CCCCC)s1 | 2.17% |
| CCSC1=NCCN1S(=O)(=O)c1ccc(Cl)cc1 | -2.28% |
| COc1ccc(-c2cccc(-c3cc(=O)oc4cc(OC)c(OC)c(OC)c34)c2)cc1 | -2.12% |
| COc1ccc(N2CCN(C3CCN(S(=O)(=O)c4ccc(F)cc4)CC3)CC2)cc1 | -1.08% |
